From ChEMBL document CHEMBL1157539, “Thousands of chemical starting points for antimalarial lead identification” (Nature, 2010)

Columns and labels:
Assay type in all cases: functional
[1] = system: Plasmodium falciparum; test: GSK_TCMDC: Inhibition of Plasmodium falciparum 3D7 in whole red blood cells, using parasite LDH activity as an index of growth. Test compounds present at 2uM
[2] = system: Plasmodium falciparum; test: GSK_TCMDC: Inhibition of Plasmodium falciparum Dd2 in whole red blood cells, using parasite LDH activity as an index of growth. Test compounds present at 2uM
[3] = system: HepG2; test: GSK_TCMDC: Percent inhibition of human HepG2 cell line. Test compounds present at 10uM.

SMILES | Inhibition [1] [%] | Inhibition [2] [%] | Inhibition [3] [%]
C(=Cc1nc2ccccc2s1)c1ccc2c(c1)OCCO2.Cl | 98 | 96 | 13
O=C(NC1CCCCC1)N(Cc1ccccc1-c1ccc(CNCCc2ccccc2)cc1)C1CCN(Cc2ccccc2)CC1.O=C(O)C(F)(F)F | 90 | 92 | 96
CC(=O)Nc1nc(C(=O)Nc2ccc(-c3ccc(-c4nc5ccccc5[nH]4)cc3)cc2)cs1 | 100 | 53 | 38
CC(=O)Nc1nc(C(=O)Nc2cccc(-c3ccc4c(cnn4CC4CC4)c3)c2)cs1 | 95 | 67 | 16
CC1CC1C(=O)NC1CCN(CC2(c3ccccc3)CCCCC2)CC1 (stereo not given) | 97 | 95 | 0
Cc1ccc(F)cc1S(=O)(=O)NCC(C)c1ccc(NC(=O)Nc2cccc(F)c2)cc1 (stereo not given) | 95 | 5 | 20
Cl.c1ccc2c(C3CCN(CCCCOc4ccc5c(c4)CCN(CC4CC4)CC5)CC3)c[nH]c2c1 | 99 | 97 | 74
CCn1cnc2c(N3CCCS3(=O)=O)cc(C(=O)N[C@@H](Cc3ccccc3)[C@H](O)CNC(C)(C)c3cccc(C(F)(F)F)c3)cc21 | 99 | 97 | 9
CCOC(=O)NCC(=O)Nc1cccc(-c2cccc(-c3nc4cc(C(F)(F)F)ccc4[nH]3)c2)c1 | 91 | 34 | 59
COc1cc(OCCCN(C)Cc2ccc(OC)c(OC)c2)ccc1NC(=O)c1cccc2c(O)c3cccc(F)c3nc12 | 94 | 62 | 10
